Results: PubChem BioAssay (EPA / NIEHS)
The source made the active and inactive calls. The calls were made as follows: active = hit-call score of the fitted dose curve at least 0.9, where 1 is the maximum; inactive = score below 0.9.

Assays:
[1] = read-out: Human Leukocyte Antigen - DR isotype (HLADR), HLA-DRA (gene 3122); test: BSK_BE3C_HLADR: BioMAP Diversity Plus: BE3C Assay for Human Leukocyte Antigen - DR isotype (HLADR) Biomarker Activity (AID 2283032); conditions: primary human bronchial epithelial cells; actives raise or lower the signal
In short: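 Human primary bronchial epithelial cells in the BE3C system were exposed to chemicals for 24 h, after which HLA-DR levels were quantified by ELISA. Activity was fitted bidirectionally, gain or loss of signal, against DMSO as negative control and baseline.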

[2] = read-out: Interferon-gamma inducible Protein 10 (IP10), CXCL10 (gene 3627); test: BSK_BE3C_IP10: BioMAP Diversity Plus: BE3C Assay for Interferon-gamma inducible Protein 10 (IP10) Biomarker Activity (AID 2283034); conditions: primary human bronchial epithelial cells; actives raise or lower the signal
In short: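 Human primary bronchial epithelial cells were exposed to chemicals for 24 hours, after which IP-10 levels were measured by ELISA. Data were fitted bidirectionally against DMSO, which served as the negative control and activity baseline.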

[3] = read-out: Monokine induced gamma interferon (MIG), CXCL9 (gene 4283); test: BSK_BE3C_MIG: BioMAP Diversity Plus: BE3C Assay for Monokine induced gamma interferon (MIG) Biomarker Activity (AID 2283035); conditions: primary human bronchial epithelial cells; actives raise or lower the signal
In short: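 ELISA read-out of MIG in human lung bronchial epithelial primary cultures, 24 h post-dosing. Bidirectional curve fit vs DMSO baseline.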

[4] = read-out: Transforming growth factor beta 1 (TGFb1), TGFB1 (gene 7040); test: BSK_BE3C_TGFb1: BioMAP Diversity Plus: BE3C Assay for Transforming growth factor beta 1 (TGFb1) Biomarker Activity (AID 2283036); conditions: primary human bronchial epithelial cells; actives raise or lower the signal
In short: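 Human primary bronchial epithelial cells (BE3C system) were dosed with chemical and TGF-b1 levels measured by ELISA at 24 h. Activity was fitted bidirectionally relative to DMSO negative control as baseline.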

[5] = read-out: Plasminogen activator inhibitor-1 (PAI1), SERPINE1 (gene 5054); test: BSK_BE3C_PAI1: BioMAP Diversity Plus: BE3C Assay for Plasminogen activator inhibitor-1 (PAI1) Biomarker Activity (AID 2283037); conditions: primary human bronchial epithelial cells; actives raise or lower the signal
In short: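 Human primary bronchial epithelial cells were exposed to chemical for 24 h, then PAI-1 was quantified by ELISA. Activity was fitted bidirectionally relative to the DMSO negative control baseline.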

[6] = read-out: urokinase plasminogen activator (uPA), PLAU (gene 5328); test: BSK_BE3C_uPA: BioMAP Diversity Plus: BE3C Assay for urokinase plasminogen activator (uPA) Biomarker Activity (AID 2283038); conditions: primary human bronchial epithelial cells; actives raise or lower the signal
In short: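 ELISA read-out of uPA in human lung primary bronchial epithelial cultures, 24 h post-dosing. Gain or loss of signal fitted bidirectionally relative to DMSO baseline; cytotoxicity checked in parallel cultures via SRB total protein stain.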

[7] = read-out: Urokinase-type plasminogen activator receptor (uPAR), PLAUR (gene 5329); test: BSK_BE3C_uPAR: BioMAP Diversity Plus: BE3C Assay for Urokinase-type plasminogen activator receptor (uPAR) Biomarker Activity (AID 2283039); conditions: primary human bronchial epithelial cells; actives raise or lower the signal
In short: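 Primary human bronchial epithelial cells were dosed with chemical and harvested 24 h later; uPAR was quantified by ELISA. Activity was fitted bidirectionally against DMSO as negative control and baseline.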

[8] = read-out: Interleukin-6 (IL6), IL6 (gene 3569); test: BSK_CASM3C_IL6: BioMAP Diversity Plus: CASM3C Assay for Interleukin-6 (IL6) Biomarker Activity for (AID 2283040); conditions: primary human coronary artery smooth muscle cells; actives raise or lower the signal
[9] = read-out: Tissue plasminogen activator (tPA), PLAT (gene 5327); test: BSK_BE3C_tPA: BioMAP Diversity Plus: BE3C Assay for Tissue plasminogen activator (tPA) Biomarker Activity (AID 2283041); conditions: primary human bronchial epithelial cells; actives raise or lower the signal
In short: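 Human primary bronchial epithelial cells were dosed with chemical and tPA biomarker levels measured by ELISA 24 hours later. Activity was fitted bidirectionally against DMSO as negative control and baseline.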

[10] = read-out: Vascular cell adhesion molecule 1 (VCAM1), VCAM1 (gene 7412); test: BSK_4H_VCAM1: BioMAP Diversity Plus: 4H Assay for Vascular cell adhesion molecule 1 (VCAM1) Biomarker Activity (AID 2283033); conditions: primary human endothelial cells (HUVEC); actives raise or lower the signal
In short: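 Primary human umbilical vein endothelial cells were exposed to chemicals for 24 h, after which VCAM-1 was quantified by ELISA. Responses were fitted bidirectionally against DMSO as negative control and activity baseline.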

Measured: AC50

CCCCCCCCCCC
not listed: [10]
inactive: all other assays above

O=C(O)CCCCC(=O)O
inactive: all assays above

CCCCN(CCCC)CCCC
inactive: all assays above

CC(C)(C)c1cc(O)c(C(C)(C)C)cc1O
active: [10] 6.44 µM | [9] 15.7 µM
inactive: all other assays above

NS(=O)(=O)c1cc2c(cc1Cl)NCNS2(=O)=O
inactive: all assays above

COCCOCCOC
inactive: all assays above

Cc1cccc(Nc2cc(Cl)nc(SCC(=O)O)n2)c1C
inactive: all assays above

CCc1c(C(=O)NN2CCCCC2)nn(-c2ccc(Cl)cc2Cl)c1-c1ccc(Br)cc1
inactive: [3] | [4] | [8]
active: [1] 11 µM | [10] 9.11 µM | [2] 24 µM | [5] 11 µM | [6] 33.3 µM | [7] 14.4 µM | [9] 20 µM

NCC1(Cc2noc(=O)[nH]2)CCCCC1
not listed: [10]
inactive: all other assays above

CN[C@H]1CC[C@@H](c2ccc(Cl)c(Cl)c2)c2ccc(S(N)(=O)=O)cc21
active: [1] 31.4 µM | [2] 37 µM | [3] 36.7 µM | [4] 31.1 µM | [5] 32.5 µM | [6] 31.1 µM | [7] 30.2 µM | [8] 33.1 µM | [9] 13 µM

Oc1ccc2ccccc2c1N=Nc1ccccc1
active: [10] 0.386 µM | [6] 2.47 µM
inactive: all other assays above

Cc1ccc2ncccc2c1
inactive: all assays above

CNC(=O)[C@H]1O[C@@H](n2cnc3c(NCc4cc(Cl)ccc4OCc4cc(C)no4)ncnc32)[C@H](O)[C@@H]1N
inactive: all assays above

COC(=O)c1ccc(O)cc1
not listed: [8]
inactive: all other assays above

CC1(C)NC(=O)NC1=O
inactive: all assays above

c1cc(-c2ccncc2)ccn1
inactive: all assays above

CCOC(=O)C(C)(C)Oc1ccc(Cl)cc1
not listed: [10]
inactive: all other assays above

CC(C)c1ccc(C(=O)N=C(N)N)cc1S(C)(=O)=O
not listed: [10]
inactive: all other assays above

O=C(O)Cc1ccccc1Nc1c(Cl)cccc1Cl
not listed: [10]
inactive: all other assays above

CCCCCCOCCO
not listed: [10]
inactive: all other assays above

CCCCCCCCCCCCCCCC
not listed: [10]
inactive: all other assays above

CCCCC(CC)COC(=O)CC(C(=O)OCC(CC)CCCC)S(=O)(=O)O (configuration not stated)
inactive: [8]
active: [1] 7.52 µM | [2] 7.16 µM | [3] 8.91 µM | [4] 6.71 µM | [5] 11.5 µM | [6] 11.1 µM | [7] 11.9 µM | [9] 11.6 µM

Cc1ccc(Cl)cc1
not listed: [10]
inactive: all other assays above

CCCCCCCCCCCCCO
active: [2] 29.7 µM | [9] 26.9 µM
not listed: [10]
inactive: all other assays above

Cc1cc(=O)[nH]c(=S)[nH]1
not listed: [10]
inactive: all other assays above

CCCCCCCCCCO
not listed: [10]
inactive: all other assays above

C[Si]1(C)O[Si](C)(C)O[Si](C)(C)O[Si](C)(C)O1
not listed: [10]
inactive: all other assays above

COc1cc(S(=O)(=O)O)c(C)cc1N=Nc1c(O)ccc2cc(S(=O)(=O)O)ccc12
not listed: [10]
inactive: all other assays above

CCCCCCCCCCCC(=O)OC
not listed: [10]
inactive: all other assays above

CNCc1cc(F)ccc1Oc1ccc(Cl)c(Cl)c1
active: [1] 27.9 µM
not listed: [10]
inactive: all other assays above

CC(=O)Oc1ccccc1C(=O)O
not listed: [10]
inactive: all other assays above

C=CCOC(=O)c1ccccc1C(=O)OCC=C
not listed: [10]
inactive: all other assays above

COc1cc(C=O)ccc1O
not listed: [10]
inactive: all other assays above

NCCO
not listed: [10]
inactive: all other assays above

CCCCCC(=O)O
not listed: [10]
inactive: all other assays above

Cc1cccc(C)c1O
not listed: [10]
inactive: all other assays above

Cc1cc(NC(=O)C(=O)O)cc(C)c1Oc1ccc(O)c2c1CCC2
not listed: [10]
inactive: all other assays above

CCCc1cc(=O)[nH]c(=S)[nH]1
not listed: [10]
inactive: all other assays above

CCCCCCC(=O)OCC
not listed: [10]
inactive: all other assays above

Cc1oc(-c2ccccc2)nc1CCOc1cccc2c1ccn2CCC(=O)O
active: [1] 20.7 µM | [2] 26 µM | [9] 20 µM
not listed: [10]
inactive: all other assays above

Cc1nc(-c2ccc3c(c2)CCN(CCC2CCC(NC(=O)/C=C/c4ccc(F)cc4)CC2)CC3)no1 (configuration not stated)
active: [1] 12.8 µM | [2] 15 µM | [3] 13.5 µM | [6] 9.94 µM
not listed: [10]
inactive: all other assays above

Nc1ccc2c(c1)C(=O)c1ccccc1C2=O
not listed: [10]
inactive: all other assays above

Cc1ccccc1Cl
not listed: [10]
inactive: all other assays above

CC(CO)OC(C)CO (configuration not stated) (tested in a mixture with another compound)
not listed: [10]
inactive: all other assays above

OC[C@@H](O)[C@@H](O)[C@H](O)[C@H](O)CO
not listed: [10]
inactive: all other assays above
